# This is a sample that favours compounds with a hit; in the whole collection about 21% have one here.
# ELG1 repair inh = inhibitors of ELG1-dependent DNA repair in HEK293T cells; AID 504467; 330,000 compounds, 2.3% hits; Potency, µM (top dose mostly 46.1 µM), for the others: top-dose activity change, negative = inhibition, hits mostly inhibitors; HEK293T ELG1-luciferase reporter, luminescence, 16 h; DNA damage induced by 5-fluorouridine; note: potency is the fitted concentration of half-maximal effect; nearly all actives have a fitted effect of over 55% in size
#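 Step one: seed 2,000 cells per well. Step two: pin-transfer compound or DMSO alongside 5-fluorouridine. Step three: incubate 16 hr, 37 °C, 5% CO2. Step four: add ONE-Glo, wait 30 min, read luminescence.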
# TDP1 cell CPT = growth inhibition of DT40 Tdp1-/-;hTDP1 cells with camptothecin (screen for TDP1 inhibitors); Potency, µM (series often up to 46.2 µM), inactives show at the top dose activity change, negative = growth inhibition, most hits filed as inhibitors; 420,000 compounds, 12% hits; chicken DT40 Tdp1-/-;hTDP1 cells + 20 nM CPT, ATP luminescence, 48 h; note: potency is the fitted concentration of half-maximal effect; nearly all actives have a fitted effect of over 55% in size
#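 Chicken DT40 Tdp1-/- cells complemented with human TDP1, 400 cells/well, exposed to compounds plus 20 nM camptothecin for at least 48 h at 37 C; viability read as ATP content by CellTiter-Glo luminescence.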
# RORgamma inh = blocks mouse ROR gamma transcriptional activity; P51450; Drosophila S2 Gal4-RORgamma UAS-luciferase reporter, 20 h; Potency, µM (top dose mostly 53.6 µM), without a hit: at the highest dose activity change, negative = inhibition, usual class: inhibitors; 310,000 compounds, 5.4% hits; note: potency is the fitted concentration of half-maximal effect; nearly all actives have a fitted effect of over 60% in size
# Target sequence (P51450 whole entry, looked up, the tested form may be a part): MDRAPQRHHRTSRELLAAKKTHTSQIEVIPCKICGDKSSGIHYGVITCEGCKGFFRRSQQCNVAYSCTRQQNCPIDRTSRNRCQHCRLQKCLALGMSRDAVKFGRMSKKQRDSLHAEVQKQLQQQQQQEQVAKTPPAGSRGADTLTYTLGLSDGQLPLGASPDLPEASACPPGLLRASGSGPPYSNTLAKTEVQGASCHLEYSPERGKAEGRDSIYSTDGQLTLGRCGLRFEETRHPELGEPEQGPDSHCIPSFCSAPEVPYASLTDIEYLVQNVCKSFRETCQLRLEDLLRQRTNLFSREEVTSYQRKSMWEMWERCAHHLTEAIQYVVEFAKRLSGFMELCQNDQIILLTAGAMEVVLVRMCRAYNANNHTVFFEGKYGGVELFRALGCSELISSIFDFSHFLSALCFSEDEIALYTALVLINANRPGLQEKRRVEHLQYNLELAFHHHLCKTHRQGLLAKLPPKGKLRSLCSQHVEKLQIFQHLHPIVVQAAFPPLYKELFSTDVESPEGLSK
#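 Compounds are pin-transferred onto Drosophila Schneider cells expressing a copper-inducible Gal4–ROR gamma transactivation domain fusion. After 1 hr, copper sulfate is added to 700 uM final; luciferase is read 20 hr later.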
# IL1B secr inh = blocks inflammasome-driven IL-1 beta release; THP-1 LPS/ATP IL-1B secretion, AlphaLISA, 16 h; active compounds read low; activity change, % at 57.5 µM; 360,000 compounds, 4.7% hits; in the data active = activity change below about -50%; inconclusive = mostly about -30% to -49%
#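 Secreted IL-1B measured by AlphaLISA bead assay after 16 h compound exposure of THP-1 cells; compounds (final up to 57.5 uM) added 1 h before LPS (250 ng/mL) and ATP (1.25 mM) stimulation; lower signal means less secretion.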
# VP16 counter = Gal4-VP16 reporter inhibition counter-screen | Drosophila S2 Gal4-VP16 UAS-luciferase, luminescence, 20 h | Potency, µM (series often up to 53.6 µM), for the others: top-dose activity, negative = inhibition, hits mostly inhibitors | 310,000 compounds, 3.5% hits;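 note: Gal4-VP16 expression switched on by copper sulfate through the metallothionein promoter; potency is the fitted concentration of half-maximal effect; nearly all actives have a fitted effect of over 50% in size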
# DT40 TDP1 no CPT = qHTS for Inhibitors of human tyrosyl-DNA phosphodiesterase 1 (TDP1): qHTS in cells in absence of CPT; DT40 Tdp1-/- hTDP1 cells, no CPT, ATP luminescence, 48 h; Potency, µM (series often up to 46.2 µM), without a hit: top-dose activity change, negative = growth inhibition, hits mostly inhibitors; 420,000 compounds, 15% hits; note: potency is the fitted concentration of half-maximal effect; nearly all actives have a fitted effect of over 55% in size
#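 Seeded 400 DT40-hTDP1 cells/well (vehicle DMSO, no 20 nM CPT); pinned compounds; ≥48 hr at 37 °C; CellTiter-Glo luminescence as viability measure.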
# An asterisk follows results filed as active; ? = inconclusive; · = no result shown; [ ] = another dose, or the depositor's remark. Unless noted, calls come from the whole dose curve; as a rule, active = well fitted curve in the direction sought with a large enough effect; inconclusive = small, poorly fitted or top-dose-only effect, or another doubt; inactive = no such curve, though single readings can be large; an effect the other way counts as inactive or inconclusive. % is set by controls: 0 for no effect and ±100 for the full control effect.
SMILES,ELG1 repair inh,TDP1 cell CPT,RORgamma inh,IL1B secr inh,VP16 counter,DT40 TDP1 no CPT
CCNc1nc(SCC(=O)Nc2ccc(Cl)c(Cl)c2)nc(N(C)C)n1,?,?,-26%,13,4%[10 µM],15µM*
O=C(COC(=O)CCC(=O)c1ccc(F)cc1)NCCc1ccccc1,7%,-22%,·,18,·,-9%
O=C(Nc1cccc([N+](=O)[O-])c1)C1CC(=O)N(C2CCCCC2)C1 (stereo not given),-9%,5%,15%,26,-6%,-26%
Cc1ccc(-c2nc3ccccc3[nH]2)cc1NC(=O)c1sc2cc(Cl)ccc2c1Cl,?,8.2µM*,11%,0,4%,16µM*
O=C1C=C(c2cccc(O)c2)C[C@@H](c2ccc(F)cc2)C1,2%,21µM*,·,-12,·,?
CCCOc1ccc(-c2nc3ccc(Br)cc3c(=O)o2)cc1,·,-6%,·,·,·,-9%
O=C(CCCn1c(=O)[nH]c2ccccc2c1=O)N1CCN(c2ccccn2)CC1,0%,-13%,-23%,-6,-10%,-16%
CC(C)[C@@H]1Cc2[nH]n(C)c(=O)c2[C@H](c2ccc(Cl)cc2)O1,·,4%,·,-2,·,-9%
COc1ccc2[nH]cc(CCNC(=O)CC[C@H]3O[C@@H](n4cc(C)c(=O)[nH]c4=O)C[C@@H]3O)c2c1,9%,-2%,·,12,·,-3%
CCc1noc(C)c1C(=O)Nc1nc(-c2ccccc2)c(C(C)=O)s1,?,-29%,·,-13,·,-17%
Nc1ccn([C@@H]2O[C@H](CO)[C@H](O)C2(F)F)c(=O)n1,·,·,-2%,·,-6%,·
CN1C(=S)N(c2ccccc2)C(=O)/C1=C/c1ccco1,7%,?,0%,2,0%,?
Cc1cccc(N(C(=O)CCC(=O)Nc2nccs2)C(C(=O)NC(C)(C)C)c2ccc(O)cc2)c1 (stereo not given),3%,-12%,33%,-8,8%,-29%
O=C(CCS(=O)(=O)c1ccccc1)Nc1ncc([N+](=O)[O-])s1,0%,8.2µM*,?,-76*,?,10µM*
COc1cc(C(=O)NCC2(c3ccccc3)CCCC2)cc(OC)c1OC,?,15µM*,41%,6,-3%,15µM*
CCOC(=O)[C@@H]1[C@H]2COc3cc(OC)ccc3[C@@H]2N2C(=O)N(c3ccc(F)cc3)C(=O)[C@]12C,1%,-13%,1%,-1,7%,-4%
CCOC(=O)C1=C(C)Nc2ncnn2C1/C=C/c1ccccc1 (stereo not given),·,?,-39%,51,5%,?
CC1(C(=O)NS(=O)(=O)c2ccccc2Cl)CCN1C(=O)c1ccccc1 (stereo not given),·,-16%,·,-17,·,-1%
COC(=O)c1ccc(CSC(=N)N)o1,-9%,16µM*,-4%,·,1%,?
CCNC(=S)N1CCN(c2ccccc2OCC)CC1,1%,7%,-7%,-4,-7%,-11%
O=c1cc(-c2ccc(O)cc2)oc2ccccc12,?,?,10%,5,0%,?
COc1ccc(C2(C)NC(=O)N(CC(=O)c3cc(C)n(C4CC4)c3C)C2=O)cc1OC (stereo not given),-14%,18µM*,·,7,·,13µM*
S=c1nc(-c2ccccc2)oc2c1CCCC2,?,?,-25%,14,-4%,26µM*
CC(=O)c1cccc(NC(=O)Nc2cccs2)c1,-27%,16µM*,?,0,?,?
O=c1cc(SCc2ccc(Cl)cc2Cl)nc[nH]1,·,-4%,·,-29,·,-18%
SMILES,ELG1 repair inh,TDP1 cell CPT,RORgamma inh,IL1B secr inh,VP16 counter,DT40 TDP1 no CPT
CS(=O)(=O)c1cccc(C(=O)Nc2cccc(-c3nc4ccccc4[nH]3)c2)c1,-22%,?,33%,0,-4%,?
O=C(Nc1ccc(F)c(Cl)c1)Nc1nnc([C@@H]2O[C@H](CO)[C@@H](O)[C@H]2O)s1,·,?,·,11,·,-21%
COc1ccccc1NC(=S)N(C(C)C)C(C)c1ccccn1 (stereo not given),3%,?,13µM*,-5,-4%[10 µM],?
Cc1cc(C)nc(SCc2ccc(C(=O)N/N=C/c3ccccn3)cc2)n1,?,?,7.1µM*,121,14µM*,21µM*
COc1cc(/C=N/NC(=O)c2cc(-c3cccc(Br)c3)nc3ccccc23)cc(OC)c1O,·,21µM*,·,44,·,?
COc1cccc(-c2nc(CS(=O)(=O)CC(=O)Nc3ccc(C(C)=O)cc3)c(C)o2)c1,?,?,19%,4,-3%,?
COc1cc(CNc2ccccc2SC)cc(OC)c1OC,?,21µM*,5%,-2,14%,21µM*
Cc1cc(/C=N/NC(=O)c2ccc(O)cc2)c(C)n1CC(C)C,?,?,7.9µM*,-53*,-22%,-22%
CC1CCCC(NC(=O)COC(=O)c2ccc(N(C)C)cc2)C1C (stereo not given),-14%,?,1%,-8,2%,-25%
COc1ccc(C2C(C(=O)c3ccccc3)=C(C)Nc3nc4ccccc4n32)cc1OC (stereo not given),?,?,-31%,0,7%,15µM*
Cc1cccc2sc(NC(=O)C3=NN(c4ccccc4)C(=O)CC3)nc12,12%,-20%,-2%,40,-4%,?
Cc1cc(O)c(C)c(O)c1/C=N/NC(=O)c1cccnc1,?,?,7.9µM*,151,7.9µM*,?
S=C(c1nc2ccccc2[nH]1)N1CCOCC1,11%,?,5µM*,-11,6.3µM*,?
Cc1cc(C)c2cc(C(=O)N3CCC(C(=O)c4ccc(F)cc4)CC3)[nH]c2c1,?,?,25%,?,-13%,21µM*
O=S(=O)(NCc1csc(-c2ccccc2)n1)c1ccccc1,·,2%,·,·,·,-20%
CCOc1ccccc1C1N=C(N)Nc2nc3ccccc3n21 (stereo not given),·,6%,·,·,·,-3%
COc1ccc(-c2cc(C(F)(F)F)nc(-n3cc(Cl)cn3)n2)cc1,23µM*,15µM*,?,·,?,?
C[C@H]1CN([C@@H](C)CO)C(=O)c2cc(NC(=O)NC3CCCCC3)ccc2O[C@H]1CN(C)C(=O)Nc1ccc(C(F)(F)F)cc1,?,?,·,-19,·,?
CCOc1ccc(CCNC(=O)c2sc3ncccc3c2-n2cccc2)cc1OCC,·,26µM*,·,·,·,?
N#Cc1cn(-c2ccccc2)nc1-c1cc2ccccc2oc1=O,?,?,16%,-3,12%,16µM*
